# In the library only some 1.6% were active in any assay of this set; here they are far more common.
# KCNQ2 enhance = potentiators of rat KCNQ2 potassium channel | B-score at 10 µM | CHO-K1 KCNQ2, FluxOR thallium flux fluorescence; active compounds read high | O88943 | 310,000 tested, 0.54% active | AID 2239;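 active means fluorescence ratio B-score at least 3 SD of library B-scores, with initial fluorescence B-score within 3 of them, cut at about 5.3 in these data; same plate scores as AID 2156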;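 further: B-score of peak minus minimum over baseline fluorescence ratio after K+ and Tl+ stimulus; positive B-score means potentiation of KCNQ2 with more thallium influx and brighter signal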
# KCNQ2 block = blocks the rat KCNQ2 potassium channel; O88943; CHO-K1 KCNQ2, FluxOR thallium flux, 20 min; active compounds read low; B-score at 10 µM; 310,000 tested, 1.1% active;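 active means fluorescence ratio B-score at most minus 3 library SDs, with starting brightness B-score within 2 library SDs, cut at about -5.5 in these data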
# Numbers without * were called inactive; i = inactive; · = no result given.
SMILES,KCNQ2 enhance,KCNQ2 block
CCN(CC(=O)Nc1ccc(S(=O)(=O)N2CCCCC2)cc1)Cc1ccccc1,·,i
COc1ccc(CNC(=O)c2csc(Cc3ccc(Cl)cc3)n2)cc1,·,i
CCOCCCn1c(=S)[nH]c2cc(C(=O)NCCCN(CC)CC)ccc2c1=O,1.1,i
CC(C)OC(=O)CSc1nc2c(c(C3CC=CCC3)c1C#N)CCC2 (stereo not given),-6,-6*
CCOC(=O)C1=C(C)n2c(s/c(=C/c3cccc([N+](=O)[O-])c3)c2=O)=NC1c1ccc(O)c(OC)c1 (stereo not given),-6.1,-6.1*
Clc1ccc(C2=C3CCCCn4c(-c5ccccc5)c[n+](c43)C2)cc1,-6.4,-6.4*
COc1cccc(C(=O)N2CCn3c2nc2ccccc23)c1,-8.7,-8.7*
CC(=O)N1CCN(S(=O)(=O)c2ccc(S(=O)(=O)NC3CCCCC3)cc2)CC1,·,i
C/C(CC(=O)Nc1ccccn1)=N\NC(=O)c1cccc(C)c1,·,i
CCN1CCN(S(=O)(=O)c2ccc(Cl)c(C(=O)Nc3ccccc3N3CCCC3)c2)CC1,·,i
CC1CCc2c(sc(NC(=O)c3ccccc3C(=O)O)c2C#N)C1 (stereo not given),3.9,i
COC(=O)c1c(-c2ccccc2)csc1NC(=O)CSc1ncnc2sc(C)c(C)c12,-5.6,-5.6*
COP(=O)(OC)c1nc(-c2cccc3ccccc23)oc1N1CCCCC1,·,i
CCCCCNC(=O)c1ccc2c(=O)n(CC3CCCO3)c(=S)[nH]c2c1 (stereo not given),0.82,i
Cc1nc(OCC(=O)c2ccc(Cl)cc2)c(C#N)c2c1COC(C)(C)C2,0.81,i
Cc1ccc(NC(=O)C2CCN(S(=O)(=O)c3ccc4c(c3)CCCC(=O)N4)CC2)c(Br)c1,0.08,i
CC1CCCC(C)N1/N=C/c1ccccc1Br (stereo not given),0.77,i
CC(C)(C)NC(=O)c1ccccc1NC(=O)C1CC(=O)N(C2CCCCC2)C1 (stereo not given),·,i
O=C(Nc1cccc(Cl)c1)C1CC1c1ccccc1 (stereo not given),0.27,i
O=c1c2ccccc2nc(-c2ccccc2)n1/N=C/c1ccc([N+](=O)[O-])cc1,-7.6,-7.6*
C=CCn1c(C(C)NC(=O)C(C)(C)C)nc2ccccc21 (stereo not given),-6.6,-6.6*
CCOC(=O)N1CCN(S(=O)(=O)c2c(C(=O)N3CCCCC3)c(C)n(C)c2C)CC1,·,i
C[C@@H]1CC=C[C@H]2[C@H]1C(=O)N(Cc1ccccc1)[C@H]2c1ccc2ccccc2c1,·,i
Cc1ccc(S(=O)(=O)N2CCN(Cc3ccccc3C(F)(F)F)CC2)cc1,-6,-6*
COC(=O)C1=C(C)N(CCc2ccccc2)C(=O)/C1=C\c1ccco1,-5.9,-5.9*
SMILES,KCNQ2 enhance,KCNQ2 block
ClCC1CN(Cc2ccccc2Cl)CCO1 (stereo not given),0.12,i
Cc1ccc(SCCC(=O)NCCSCc2ccccc2C)cc1,-7.8,-7.8*
CC(C)Cn1c(-c2cc(Br)ccc2F)nc2c1c(=O)[nH]c(=O)n2CC(C)C,-6.5,-6.5*
Cc1cc(C)c2[nH]c(=O)c(C(c3nnnn3CC3CCCO3)N3CCCC(C)C3)cc2c1 (stereo not given),-5.6,-5.6*
Cc1nc(Cl)c(C#N)cc1-c1ccccc1,1.4,i
C=CCc1cccc(/C=N/NC(=O)CNc2ccccc2OC)c1O,6.2*,i
CCCCNC(=O)c1onc(CSc2cc(C)cc(C)c2)c1C(=O)NCCCC,-5.6,-5.6*
CCOc1ccc2oc(C(=O)NC3CCN(Cc4ccccc4)CC3)c(C)c2c1,0.55,i
CC(=O)C1=C(C)NC(SCC(=O)c2ccc(Cl)cc2Cl)=C(C#N)C1c1ccco1 (stereo not given),1.4,i
Cc1ccc(C(=O)Nc2cccnc2N2CCN(C)CC2)cc1,1.6,i
Cc1cccc(CC(=O)NCCN2CCCCC2)c1,·,i
Cc1cnc(C(=O)OCc2ccc(Br)cc2)cn1,·,i
Cn1c(CN2CCOCC2)nc2cc(NC(=O)COc3ccc([N+](=O)[O-])cc3)ccc21,·,i
O=C(Nc1cccnc1)c1ccccc1Oc1ccccc1,·,i
Cc1ccc(C(=O)Nn2c(N)c(S(=O)(=O)c3ccc(C)cc3)c3nc4ccccc4nc32)cc1,0.47,i
Cc1nn(C(C)(C)C)c(OC(=O)c2ccco2)c1Sc1ccccc1,-6.1,-6.1*
Cc1ccccc1OCC(O)CNC1CCC(NCC(O)COc2ccccc2C)CC1 (stereo not given),-7.7,-7.7*
O=C(CCCC(=O)OCC(=O)c1ccc(Cl)cc1)NC1CCCCC1,·,i
N#CC1(NC(=O)CN2C(=O)c3ccc([N+](=O)[O-])cc3C2=O)CCCCC1,0.25,i
N#Cc1cc(-c2ccc(Cl)cc2)cnc1Sc1ccccc1,·,i
COc1cc(OC)cc(C(=O)Nc2nc(CC(=O)NC(C)c3ccccc3)cs2)c1 (stereo not given),-6.3,-6.3*
COc1ccc(C(=O)NC2CC(C)(C)Cc3c2cnn3-c2ccccc2C)c(OC)c1OC (stereo not given),·,i
COc1ccc(CNC(=O)CN2C(=O)CC(c3ccccc3)=Nc3ccccc32)cc1,·,i
CCCC[C@@H]1C[C@H]1[C@@H](NC(=O)c1ccco1)c1ccccc1C(F)(F)F,·,i
CC(=O)NC(Cc1cccc(F)c1)C(=O)NC1CCN(C(=O)Nc2ccccc2)CC1 (stereo not given),1.7,i
SMILES,KCNQ2 enhance,KCNQ2 block
Cc1ccc(S(=O)(=O)N(C)C)cc1NC(=S)N1CCN(Cc2ccc3c(c2)OCO3)CC1,·,i
CCOc1cc(C(c2c(C)[nH][nH]c2=O)c2c(C)[nH][nH]c2=O)ccc1OC(=O)c1cccc([N+](=O)[O-])c1,·,i
COc1ccc(Br)cc1/C(C)=N/NC1=NCCN1,0.2,i
Clc1ccc(OCCSc2ncccn2)c2ccccc12,-5.7,-5.7*
CC(C)NC(=O)C(C)Oc1ccc(S(=O)(=O)NCc2ccc3c(c2)OCO3)cc1 (stereo not given),·,i
CCNc1ccc(C(=O)OCC(=O)N(Cc2ccccc2)C(C)(C)C)cc1[N+](=O)[O-],·,i
CC(C)(C)c1nn(-c2ccccc2)c2nc(Cl)c(C=O)cc12,·,i
CCCn1c(=O)c(C(=O)NCCc2ccc(Cl)cc2)c(O)c2ccccc21,-5.6,-5.6*
COc1ccc(Cn2nnnc2C(c2cc3cc(C)cc(C)c3[nH]c2=O)N2CCOCC2)cc1 (stereo not given),-6.7,-6.7*
O=C(NCCN1CCOCC1)c1ccccc1N1C(=O)[C@@H]2Cc3c([nH]c4ccccc34)C(c3ccccc3)N2C1=O (stereo not given in full),·,i
O=C(Nc1ccccc1N1CCCC1)c1cc(S(=O)(=O)N2CCOCC2)ccc1Cl,-5.9,-5.9*
CC(C)Cn1cc(C(=O)N2CCN(c3ccccn3)CC2)c2c3ccccc3n(C)c2c1=O,-5.7,-5.7*
O=C1CC(O)(C(F)F)Oc2ccc3ccccc3c21 (stereo not given),0.79,i
CCOC(=O)c1n[nH]c2ccccc12,1.3,i
N#CC(c1ccccc1)(c1ncc(C(F)(F)F)cc1Cl)N1CCOCC1 (stereo not given),-7,-7*
Cc1ccc(-c2cc(C(=O)O)c3cc(Br)ccc3n2)o1,1.7,i
CN(C)c1ccc(/C=C(\C#N)C(=O)c2ccccc2)cc1,1.3,i
S=C1NC[C@H](c2ccccc2)N1CC1CCCCC1,1.3,i
Cc1cccc(N(CC(=O)Nc2ccccc2-c2ccccc2)S(=O)(=O)c2ccccc2)c1C,·,i
CCC[C@@H]1C[C@@]1(CCC)[C@@H](NP(=O)(c1ccccc1)c1ccccc1)c1ccc(C(=O)OC)cc1,·,i
